# The sample as a whole holds a higher share of the strongest signals than the screen did.
# B1: PX15618B-bfa-464-25-464 (Bacteroides fragilis) (protein)
# chain: DQEPPLYVNENDIFTSPTRIEATLNGLYAAIKNTGTKSLMGGKSYLVFDNRGDDVINISNNLVTLFNTYNMNVGITDAENADTWTYAYLAINKVNTFLQSLEGAREVAGENYDRYVQEAKFVRALAYYYLNNLYPTPYSVNPDAKSVPLRLTAEAGTENNNMPRSTVKQIYEHILSDLENISALDTEVNTYTGVTHATQAAANMLKMRVYMAMNEWDKAITAGELVTGYSLPEDVTLIYKAPYFSQESIFSLPMADTNIPNTQQSLAEYYYDGKIMLIDTKSGIMSKPDYSLATDKRIIAFKGEKDLLMKFTDAKTKLQWVPIFRYAETLLDLAECYANKAGGEATAKSLLKQVRGRSVDAATDPLNIDNLSGDALKEAIYNEKRLEFIGEGIRGIDIMRRGEHFIKVGENETINVGPSDEKYTWPIPQVELLLNKDINK
# Assays:
# Assay in all cases: glycan array binding signal (z-score within array); higher = stronger binding
# Conditions in all cases: glycan notation: IUPAC condensed, linker removed
# Fuc(a1-2)Gal(b1-3)GalNAc = target: Fuc(a1-2)Gal(b1-3)GalNAc
# Outline: (§1)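 The binding signal is a Z-score computed within each array and averaged over linkers. Arrays of the same protein sequence at different concentrations or buffers were also averaged together. Data originate from 3228 arrays in the Consortium for Functional Glycomics database, kept only where the protein sequence was available.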
# [1] = target: Fuc(a1-2)Gal(b1-3)GlcNAc(b1-3)[Fuc(a1-2)Gal(b1-3)GlcNAc(b1-6)]GalNAc
# Outline: as §1
# [2] = target: Fuc(a1-2)Gal(b1-3)[Fuc(a1-4)]GlcNAc(b1-3)[Fuc(a1-3)[Gal(b1-4)]GlcNAc(b1-6)]Gal(b1-4)Glc
# Outline: as §1
# [3] = target: Fuc(a1-2)Gal(b1-4)GlcNAc(b1-2)Man(a1-3)[Fuc(a1-2)Gal(b1-4)GlcNAc(b1-2)Man(a1-6)]Man(b1-4)GlcNAc(b1-4)GlcNAc
# Outline: as §1
# [4] = target: Fuc(a1-2)Gal(b1-4)GlcNAc(b1-3)Gal(b1-4)GlcNAc(b1-3)Gal(b1-4)GlcNAc
# Outline: as §1
# [5] = target: Fuc(a1-2)Gal(b1-4)[Fuc(a1-3)]GlcNAc(b1-2)[Fuc(a1-2)Gal(b1-4)[Fuc(a1-3)]GlcNAc(b1-4)]Man(a1-3)[Fuc(a1-2)Gal(b1-4)[Fuc(a1-3)]GlcNAc(b1-2)Man(a1-6)]Man(b1-4)GlcNAc(b1-4)GlcNAc
# Outline: as §1
# [6] = target: Fuc(a1-2)[Gal(a1-3)]Gal(b1-4)GlcNAc(b1-2)Man(a1-3)[Fuc(a1-2)[Gal(a1-3)]Gal(b1-4)GlcNAc(b1-2)Man(a1-6)]Man(b1-4)GlcNAc(b1-4)GlcNAc
# Outline: as §1
# [7] = target: Fuc(a1-2)[Gal(a1-3)]Gal(b1-4)GlcNAc(b1-2)Man(a1-3)[Fuc(a1-2)[Gal(a1-3)]Gal(b1-4)GlcNAc(b1-2)Man(a1-6)]Man(b1-4)GlcNAc(b1-4)[Fuc(a1-6)]GlcNAc
# Outline: as §1
# [8] = target: Fuc(a1-2)[GalNAc(a1-3)]Gal(b1-3)GlcNAc
# Outline: as §1
# [9] = target: Fuc(a1-2)[GalNAc(a1-3)]Gal(b1-3)GlcNAc(b1-2)Man(a1-3)[Fuc(a1-2)[GalNAc(a1-3)]Gal(b1-3)GlcNAc(b1-2)Man(a1-6)]Man(b1-4)GlcNAc(b1-4)GlcNAc
# Outline: as §1
# [10] = target: Fuc(a1-2)[GalNAc(a1-3)]Gal(b1-3)GlcNAc(b1-2)Man(a1-3)[Fuc(a1-2)[GalNAc(a1-3)]Gal(b1-3)GlcNAc(b1-2)Man(a1-6)]Man(b1-4)GlcNAc(b1-4)[Fuc(a1-6)]GlcNAc
# Outline: as §1
# [11] = target: Fuc(a1-2)[GalNAc(a1-3)]Gal(b1-4)[Fuc(a1-3)]GlcNAc(b1-3)GalNAc
# Outline: as §1
# [12] = target: Fuc(a1-3)[GalNAc(b1-4)]GlcNAc
# Outline: as §1
# Gal(a1-3)Gal = target: Gal(a1-3)Gal
# Outline: as §1
# Gal(a1-4)Gal(b1-4)Glc = target: Gal(a1-4)Gal(b1-4)Glc
# Outline: as §1
# [13] = target: Gal(a1-4)Gal(b1-4)GlcNAc(b1-2)Man(a1-3)[Gal(a1-4)Gal(b1-4)GlcNAc(b1-2)Man(a1-6)]Man(b1-4)GlcNAc(b1-4)GlcNAc
# Outline: as §1
# Gal(b1-3)Gal = target: Gal(b1-3)Gal
# Outline: as §1
# Gal(b1-3)GlcNAc = target: Gal(b1-3)GlcNAc
# Outline: as §1
# [14] = target: Gal(b1-3)GlcNAc(b1-3)Gal(b1-4)GlcNAc(b1-2)Man(a1-3)[Gal(b1-3)GlcNAc(b1-3)Gal(b1-4)GlcNAc(b1-2)Man(a1-6)]Man(b1-4)GlcNAc(b1-4)GlcNAc
# Outline: as §1
# [15] = target: Gal(b1-3)[Fuc(a1-4)]GlcNAc(b1-2)Man(a1-3)[Gal(b1-3)[Fuc(a1-4)]GlcNAc(b1-2)Man(a1-6)]Man(b1-4)GlcNAc(b1-4)[Fuc(a1-6)]GlcNAc
# Outline: as §1
# [16] = target: Gal(b1-3)[Neu5Ac(b2-6)]GalNAc
# Outline: as §1
# [17] = target: Gal(b1-4)GlcNAc(b1-2)Man(a1-6)[Man(a1-3)]Man(b1-4)GlcNAc(b1-4)GlcNAc
# Outline: as §1
# [18] = target: Gal(b1-4)GlcNAc(b1-2)[Gal(b1-4)GlcNAc(b1-4)]Man(a1-3)[Gal(b1-4)GlcNAc(b1-2)Man(a1-6)]Man(b1-4)GlcNAc(b1-4)GlcNAc
# Outline: as §1
# [19] = target: Gal(b1-4)GlcNAc(b1-2)[Gal(b1-4)GlcNAc(b1-6)]Man(a1-6)[Gal(b1-4)GlcNAc(b1-2)Man(a1-3)]Man(b1-4)GlcNAc(b1-4)GlcNAc
# Outline: as §1
# [20] = target: Gal(b1-4)GlcNAc(b1-3)Gal(b1-3)GalNAc
# Outline: as §1
# [21] = target: Gal(b1-4)GlcNAc(b1-3)Gal(b1-4)GlcNAc(b1-3)Gal(b1-4)GlcNAc(b1-3)Gal(b1-4)GlcNAc(b1-3)Gal(b1-4)GlcNAc(b1-2)[Gal(b1-4)GlcNAc(b1-3)Gal(b1-4)GlcNAc(b1-3)Gal(b1-4)GlcNAc(b1-3)Gal(b1-4)GlcNAc(b1-3)Gal(b1-4)GlcNAc(b1-6)]Man(a1-6)[Gal(b1-4)GlcNAc(b1-3)Gal(b1-4)GlcNAc(b1-3)Gal(b1-4)GlcNAc(b1-3)Gal(b1-4)GlcNAc(b1-3)Gal(b1-4)GlcNAc(b1-2)Man(a1-3)]Man(b1-4)GlcNAc(b1-4)[Fuc(a1-6)]GlcNAc
# Outline: as §1
# [22] = target: Gal(b1-4)GlcNAc(b1-6)Gal(b1-4)GlcNAc
# Outline: as §1
# Gal(b1-4)GlcNAc6P = target: Gal(b1-4)GlcNAc6P
# Outline: as §1
# Gal3S(b1-4)GlcNAc = target: Gal3S(b1-4)GlcNAc
# Outline: as §1
# Gal4S6S(b1-4)GlcNAc = target: Gal4S6S(b1-4)GlcNAc
# Outline: as §1
# GalNAc(a1-3)GalNAc = target: GalNAc(a1-3)GalNAc
# Outline: as §1
# [23] = target: GalNAc(a1-3)GalNAc(b1-3)Gal(a1-4)Gal(b1-4)GlcNAc
# Outline: as §1
# Glc(b1-4)Glc = target: Glc(b1-4)Glc
# Outline: as §1
# [24] = target: GlcNAc(a1-4)Gal(b1-4)GlcNAc
# Outline: as §1
# [25] = target: GlcNAc(a1-4)Gal(b1-4)GlcNAc(b1-3)Gal(b1-4)GlcNAc
# Outline: as §1
# [26] = target: GlcNAc(b1-2)[GlcNAc(b1-4)]Man(a1-3)[GlcNAc(b1-4)][GlcNAc(b1-2)[GlcNAc(b1-6)]Man(a1-6)]Man(b1-4)GlcNAc(b1-4)[Fuc(a1-6)]GlcNAc
# Outline: as §1
# [27] = target: GlcNAc(b1-2)[GlcNAc(b1-6)]Man(a1-6)[GlcNAc(b1-2)Man(a1-3)]Man(b1-4)GlcNAc(b1-4)[Fuc(a1-6)]GlcNAc
# Outline: as §1
# [28] = target: GlcNAc(b1-4)Gal(b1-4)GlcNAc
# Outline: as §1
# [29] = target: GlcNAc(b1-6)Gal(b1-4)GlcNAc
# Outline: as §1
# Man(a1-6)Man = target: Man(a1-6)Man
# Outline: as §1
# [30] = target: Neu5Ac(a2-3)Gal(b1-3)GlcNAc(b1-2)Man(a1-3)[GlcNAc(b1-4)][Neu5Ac(a2-3)Gal(b1-3)GlcNAc(b1-2)Man(a1-6)]Man(b1-4)GlcNAc(b1-4)GlcNAc
# Outline: as §1
# [31] = target: Neu5Ac(a2-3)Gal(b1-3)GlcNAc6S
# Outline: as §1
# [32] = target: Neu5Ac(a2-3)Gal(b1-4)GlcNAc(b1-3)Gal(b1-4)GlcNAc(b1-3)Gal(b1-4)GlcNAc(b1-2)Man(a1-3)[Neu5Ac(a2-3)Gal(b1-4)GlcNAc(b1-3)Gal(b1-4)GlcNAc(b1-3)Gal(b1-4)GlcNAc(b1-2)Man(a1-6)]GalNAc
# Outline: as §1
# [33] = target: Neu5Ac(a2-3)Gal(b1-4)GlcNAc(b1-3)Gal(b1-4)GlcNAc(b1-3)[Neu5Ac(a2-3)Gal(b1-4)GlcNAc(b1-3)Gal(b1-4)GlcNAc(b1-6)]GalNAc
# Outline: as §1
# [34] = target: Neu5Ac(a2-3)Gal6S(b1-4)GlcNAc
# Outline: as §1
# [35] = target: Neu5Ac(a2-3)[GalNAc(b1-4)]Gal(b1-4)GlcNAc(b1-3)GalNAc
# Outline: as §1
# [36] = target: Neu5Ac(a2-6)Gal(b1-4)GlcNAc(b1-6)[Gal(b1-3)]GalNAc
# Outline: as §1
# [37] = target: Neu5Ac(a2-8)Neu5Ac(a2-3)Gal(b1-4)GlcNAc
# Outline: as §1
# [38] = target: Neu5Ac9Ac(a2-3)Gal(b1-4)GlcNAc
# Outline: as §1
binder,measurement,setting,value
B1,glycan array binding signal (z-score),Fuc(a1-2)Gal(b1-3)GalNAc,-0.355
same,glycan array binding signal (z-score),[1],1.41
same,glycan array binding signal (z-score),[2],-0.516
same,glycan array binding signal (z-score),[3],8.2
same,glycan array binding signal (z-score),[4],0.251
same,glycan array binding signal (z-score),[5],4.25
same,glycan array binding signal (z-score),[6],1.41
same,glycan array binding signal (z-score),[7],-0.101
same,glycan array binding signal (z-score),[8],-0.308
same,glycan array binding signal (z-score),[9],0.241
same,glycan array binding signal (z-score),[10],0.028
same,glycan array binding signal (z-score),[11],0.311
same,glycan array binding signal (z-score),[12],1.31
same,glycan array binding signal (z-score),Gal(a1-3)Gal,0.348
same,glycan array binding signal (z-score),Gal(a1-4)Gal(b1-4)Glc,0.822
same,glycan array binding signal (z-score),[13],-0.514
same,glycan array binding signal (z-score),Gal(b1-3)Gal,0.33
same,glycan array binding signal (z-score),Gal(b1-3)GlcNAc,1.37
same,glycan array binding signal (z-score),[14],-0.678
same,glycan array binding signal (z-score),[15],0.153
same,glycan array binding signal (z-score),[16],-0.017
same,glycan array binding signal (z-score),[17],0.248
same,glycan array binding signal (z-score),[18],0.511
same,glycan array binding signal (z-score),[19],2.66
same,glycan array binding signal (z-score),[20],-0.13
same,glycan array binding signal (z-score),[21],19.3
same,glycan array binding signal (z-score),[22],0.086
same,glycan array binding signal (z-score),Gal(b1-4)GlcNAc6P,-0.626
same,glycan array binding signal (z-score),Gal3S(b1-4)GlcNAc,-0.305
same,glycan array binding signal (z-score),Gal4S6S(b1-4)GlcNAc,-0.852
same,glycan array binding signal (z-score),GalNAc(a1-3)GalNAc,-0.504
same,glycan array binding signal (z-score),[23],-0.273
same,glycan array binding signal (z-score),Glc(b1-4)Glc,-0.138
same,glycan array binding signal (z-score),[24],-0.125
same,glycan array binding signal (z-score),[25],-0.455
same,glycan array binding signal (z-score),[26],0.399
same,glycan array binding signal (z-score),[27],0.701
same,glycan array binding signal (z-score),[28],1.25
same,glycan array binding signal (z-score),[29],-0.393
same,glycan array binding signal (z-score),Man(a1-6)Man,0.302
same,glycan array binding signal (z-score),[30],0.609
same,glycan array binding signal (z-score),[31],-0.374
same,glycan array binding signal (z-score),[32],3.29
same,glycan array binding signal (z-score),[33],0.164
same,glycan array binding signal (z-score),[34],-0.187
same,glycan array binding signal (z-score),[35],0.625
same,glycan array binding signal (z-score),[36],1.16
same,glycan array binding signal (z-score),[37],-0.48
same,glycan array binding signal (z-score),[38],0.409
